According to PubChem BioAssay (Tox21):
Inconclusive results are not listed. Entries that show only a call come without a potency. Unmarked numbers belong to inactive results. Activity calls are given as the source filed them. Calls come from the whole dose curve.

Test: p53 small molecule agonists, cell-based qHTS assay with human liver microsomes (AID 1963577);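 note: p53 response element beta-lactamase reporter cells with liver microsomes plus NADPH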
Method in brief: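 Cells carrying a p53-responsive bla reporter were rested 5 h (37 C, 5% CO2) before compound transfer. Human liver microsomes plus NADPH, 0.5 mg/mL final apiece, supplied metabolism during the 16 h 37 C exposure.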

Row | Structure (SMILES) | Potency | activation
1 | CC(C)C(=O)OC(=O)C(C)C | inactive | –
2 | CC1=CC[C@@]23C[C@@H]1C(C)(C)[C@@H]2CC[C@H]3C | inactive | –
3 | Clc1ccc2c(Cl)ccnc2c1 | inactive | –
4 | CNC(=O)Nc1ccc(Cl)c(Cl)c1 | inactive | –
5 | CCCCC(CC)C(=O)OCCOCCOCCOC(=O)C(CC)CCCC (stereo unspecified) | inactive | –
6 | N[C@H](C(=O)O)c1ccc(O)cc1 | – | 0.205% [at 13.5 µM]
7 | IC(I)I | inactive | –
8 | O=C(O)CNC(=O)c1ccccc1I | inactive | –
9 | C1CCCC1 | inactive | –
10 | CCn1cc(C(=O)O)c(=O)c2cc3c(cc21)OCO3 | inactive | –
11 | CC[C@]1(O)C[C@@H]2CN(CCc3c([nH]c4ccccc34)[C@@](C(=O)OC)(c3cc4c(cc3OC)N(C)[C@H]3[C@@](O)(C(=O)OC)[C@H](OC(C)=O)[C@]5(CC)C=CCN6CC[C@]43[C@@H]65)C2)C1 | inactive | –
12 | CCCCCCCCCCCCCCCC(=O)OC | – | 0.811% [at 13.5 µM]
13 | O=C(O)[C@H](O)[C@@H](O)[C@H](O[C@@H]1O[C@H](CO)[C@H](O)[C@H](O)[C@H]1O)[C@H](O)CO | inactive | –
14 | OCC1(CO)COCOC1 | inactive | –
15 | CC[C@]12CCCN3CCc4c(n(c5ccccc45)[C@@](O)(C(=O)OC)C1)[C@@H]32 | inactive | –
16 | CCCCC1CCC(O)CC1 (stereo unspecified) | inactive | –
17 | O=c1[nH][nH]c(=O)c2cc([N+](=O)[O-])ccc12 | inactive | –
18 | CCCCCCCCCCCC(=O)OC[C@@H](O)[C@H]1OC[C@H](OCCO)[C@H]1OCCO | inactive | –
19 | c1ccc(CSCc2ccccc2)cc1 | inactive | –
20 | CC[C@@H]1C[C@H](N(Cc2cc(C(F)(F)F)cc(C(F)(F)F)c2)C(C)=O)c2cc(C(F)(F)F)ccc2N1C(=O)OC(C)C | inactive | –
21 | CCCOCCOCCOCCO | inactive | –
